Source: PubChem (National Center for Advancing Translational Sciences (NCATS))
Pf Dd2 growth = Plasmodium falciparum Dd2 growth inhibition | P. falciparum Dd2 growth, SYBR Green, 72 h | Potency, µM (top dose mostly 28.9 µM), for the others: at the highest dose activity, negative = inhibition, hits mostly inhibitors | actives 4.3% (n = 120,000); active = well fitted inhibition curve with a large enough effect;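 note: plate controls were DMSO vehicle for no effect and reference drug for full effect; nearly all actives have a fitted effect of over 65% in size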
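Readout: SYBR Green fluorescence, 485 nm excitation, 535 nm emission, after ~16 h lysis at 37C. Before that, Dd2-infected red cells (2.5% hematocrit) grew 72 h with compound, 29 uM top final concentration.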
An asterisk follows results filed as active; i = inactive; [ ] = another dose, or the depositor's remark. The full list was thinned out, with hits kept by preference. Potency is the fitted concentration of half-maximal effect.

SMILES	Pf Dd2 growth
COc1ccc(CNC(=O)N2CC[C@@](O)(C3CCC3)[C@H](C)C2)cc1	-11%
O=C(NCCC1CCN(C(=O)Nc2cc(F)cc(F)c2)CC1)c1cccs1	-22%
Cc1noc(C)c1CN1C[C@@H]2C(C(=O)Nc3ccccc3)=NO[C@@H]2C1	42%[44.1 µM]
Cc1ccccc1-n1cc(-c2ccnc(NC(C)Cc3ccncc3)n2)cn1 (stereo not drawn)	8.9µM*
Cc1cccc(NC(=O)N2[C@H]3CC[C@@H]2c2cncnc2C3)c1	-4%
COCc1cc(C)nc2c1C(=O)NC(c1ccc(Br)cc1)N2Cc1ccccc1 (stereo not drawn)	10µM*
CC1(C(=O)NCCc2ccccn2)CCc2cnc(NCc3ccccc3)nc21 (stereo not drawn)	-21%[44.1 µM]
O=C(CCCn1cncn1)N[C@H]1CCOC[C@H]1C1CCOCC1	1%
CCOC(=O)C1CCCN(C(=O)Cn2ncc3c(C)n(Cc4ccc(Cl)cc4)c(C)c3c2=O)C1 (stereo not drawn)	-18%
O=C(C1COc2ccccc2C1)N1CCC(Cc2noc(C3CC3)n2)CC1 (stereo not drawn)	-20%
COc1cccc(C(=O)c2sc(Nc3ccc(F)c(Cl)c3)nc2N)c1	i
COc1ccccc1C(=O)N1CCC(C(=O)O)(c2ccccc2)CC1	4%
NC(=O)NCCN1CCCC(N2CCN(c3cccc(C(F)(F)F)c3)CC2)C1 (stereo not drawn)	-10%
COCCC(=O)N1CCC(n2c(C)cnc2C2CC2)CC1	-3%
CN1C(=O)[C@@H]2C[C@@H](CN2Cc2ccnc3ccccc23)Oc2ccccc21	-18%[44.1 µM]
COc1ccc(C(=O)N[C@H]2C[C@@H](Cc3cc(-c4ccccc4)on3)C2(C)C)cc1	4.5µM*
CN1CCC(C(=O)N2CCC3(CC2)OC(=O)N(Cc2ccccc2F)C3(C)c2ccccc2)CC1 (stereo not drawn)	5.6µM*
O=C(Cc1c[nH]c(=O)[nH]c1=O)NC(c1cnc2ccccc2c1)C1CC(O)C1 (stereo not drawn)	-19%
CCc1ccc(NC(=O)c2ccc(F)c(S(=O)(=O)N3CCc4ccccc4C3)c2)cc1	16%
COc1ccc2nc([C@H]3CCN(Cc4ccncc4)C3)[nH]c2c1	i
O=C(c1ccc(Cl)cc1)N1CC2(CCN(C3COC3)C2)Cc2ccccc21 (stereo not drawn)	-23%
CCCNC(=O)C1c2ccccc2C(=O)N(CCOC)C12CCCCC2 (stereo not drawn)	0%
CC(C)CN1C(=O)c2cccn2CC1C(=O)NCc1ccc(OC(C)C)cc1 (stereo not drawn)	-24%
N#Cc1cccc(CN2CCOCCNC(=O)CC2)c1	-15%
c1ccc(Cn2cc(CN3CCCOCC3)c(-c3cc4ccccc4o3)n2)cc1	11µM*
SMILES	Pf Dd2 growth
COCc1ccc2c(c1)c(OC(C)(C)C(=O)NCC(F)(F)F)nn2Cc1ccccc1	i
Cc1nncn1C1CCN(S(=O)(=O)c2ccc(C(F)(F)F)cc2)CC1	-13%
Cc1cccc(N2CCN(C(=O)c3cnn(-c4cccc(Cl)c4C)c3C3CCNCC3)CC2)c1C	11µM*
O=C(Nc1ccc(-c2nnc3n2CCCC3)cc1)c1cc(C2CC2)[nH]n1	i
COCCNC(=O)c1ccc(OC2CCN(CC3CCOC3)CC2)c(Cl)c1 (stereo not drawn)	-11%
COc1ccc(C2C=C(c3ccccc3)Nc3nc(NC(C)=O)nn32)cc1 (stereo not drawn)	-30%
CCc1noc(-c2cn(C3CCN(C(=O)c4ccc(C#N)cc4)CC3)nn2)n1	-8%
CCS(=O)(=O)N1CCCC(C(=O)Nc2ccccc2Oc2cccnc2)C1 (stereo not drawn)	-14%
Cc1nn(Cc2ccccc2)c(C)c1[C@@H]1C=C[C@@H](NC(=O)Nc2cccc(C#N)c2)C1	i
O=C(NC1CCCCC1)N1Cc2[nH]cnc2C[C@H]1c1nc(-c2ccc3ccccc3c2)no1	i
O=C1NCCCCCCN(Cc2ccncc2)[C@@H]2CN(S(=O)(=O)c3ccccc3)CC[C@H]12	10µM*
COCCn1c(C)cnc1C1CCN(C(=O)c2ccc(OC)nc2)C1 (stereo not drawn)	12%
O=c1c2c(CO)c(-c3ccc(F)cc3)nn2ccn1CCc1ccccc1	i
COc1cccc(CNC(=O)[C@@H]2C[C@@H](O)CN2C2CCN(C(=O)c3nccc4ccccc34)CC2)c1	i
CN(C)C(=O)N1CCC2(CC1)CN(C(=O)c1ccnc(N)c1)Cc1ccccc1O2	-8%
C=CCNC(=O)O[C@@H]1CC(C(=O)N[C@@H](Cc2ccc(OC)cc2)C(N)=O)=C[C@@H](NC(=O)c2ccc(OC)cc2)[C@H]1O	-2%
Cc1ccc(C2NC(=O)N(CC(=O)Nc3ccc(F)cc3)C3=C2C(=O)OC3)cc1 (stereo not drawn)	i
Cc1c(C(=O)Nc2ccc(F)c(Cl)c2)oc2ccc(S(=O)(=O)N(C)C3CCCCC3)cc12	-26%
CC(C)CC(=O)N1CCCN(S(C)(=O)=O)c2ccccc21	-1%
COc1cc(CN2CCC(CO)(CN3CCCC3)CC2)ccc1F	7.9µM*
CC(C)c1noc(CC2CCN(C(=O)c3ccc(F)cc3)CC2)n1	17%
COc1ccc(-c2cc(-c3ccncc3)cn3cncc23)cc1	10µM*
COc1ccc2c(c1)nc1n2[C@@H](CNC2CCN(C(C)=O)CC2)COC1	27%[44.1 µM]
c1ccc2c(c1)COC1(CCNC1)CN2CC1CCCCC1 (stereo not drawn)	13µM*
O=C(NCc1cc(F)ccc1F)C1Cn2cccc2C(=O)N1Cc1ccccc1 (stereo not drawn)	-12%
